Source: PubChem BioAssay (Tox21)
Records with an inconclusive call do not appear. Entries that show only a call come without a potency. The source made the active and inactive calls. Unless noted, the call rests on the fitted dose curve; in most records, active means well fitted curve in the direction sought with a large enough effect in the repeat runs; inconclusive means weak or mixed curves; inactive means no such curve, though single readings can be large; an effect the other way counts as inactive or inconclusive.

What was measured:
[1] = A CellTox Green Cytotoxicity Assay to monitor cytotoxicity in HepG2 cells - 8 hour (AID 1224890); further: nearly all actives have a fitted effect of over 45% in size
Outline: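 Real-time cytotoxicity: fluorescence of a cell-impermeant cyanine dye binding DNA of dead HepG2 cells, measured repeatedly (0–40 h) during compound exposure at 37 C. Cells seeded 600/well with reagent, dosed after 5 h.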

[2] = qHTS assay to identify small molecule antagonists of the androgen receptor (AR) signaling pathway using the MDA cell line in the presence of 0.5 nM R1881 - cell viability counter screen (AID 1259242); further: nearly all actives have a fitted effect of over 45% in size
Outline: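 Live-cell protease activity was measured by CellTiter-Fluor fluorescence after 30 min. Before that, MDA-kb2 MMTV-luciferase cells had 16 hr at 37C without CO2, exposed to test compounds and 0.5 nM R1881 final.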

[3] = biological target: Estrogen receptor (Homo sapiens) (UniProt P03372); assay: qHTS assay to identify small molecule antagonists of the estrogen receptor alpha (ER-alpha) signaling pathway using the BG1 cell line in the presence of 0.1 nM 17-beta-estradiol (AID 1259244); further: nearly all actives have a fitted effect of over 50% in size
Outline: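 Luciferase luminescence (ONE-Glo, 30 min at room temperature) was read after 22 hr at 37C exposure to compounds plus 17beta-estradiol at 0.1 nM final. Cells were VM7Luc4E2 with endogenous ER-alpha and an ERE-driven luciferase, pre-cultured 5 days in hormone-depleted medium.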

[4] = qHTS assay to identify small molecule phospholipidosis (PLD) inducers (AID 1259344; active means well fitted curve in the direction sought with a large enough effect; an effect the other way counts as inactive or inconclusive)
Outline: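 Read-out is LipidTOX Red fluorescence (ex 595/em 615) imaged in HepG2 cells after 24 h compound exposure at 37 C, with Hoechst nuclear counterstain (ex 352/em 461) allowing per-cell normalisation.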

[5] = qHTS assay to identify small molecule HDAC inhibitors (AID 1259364); further: nearly all actives have a fitted effect of over 45% in size
Outline: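 Luminescence read after 30 min room-temperature HDAC-Glo incubation measures cellular class I/II HDAC activity. Compounds were applied for 2 hr at 37 C to HCT-116 wild-type cells seeded the day before.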

[6] = qHTS assay to identify small molecule HDAC inhibitors - cell viability counter screen (AID 1259365); further: nearly all actives have a fitted effect of over 50% in size
Outline: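 HCT-116 wild-type, overnight attachment; 2hr drug exposure, 37C; CellTiter-Glo luminescent ATP readout after 30min RT.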

[7] = qHTS assay to identify small molecule agonists of the sonic hedgehog signaling (Shh) pathway - cell viability counter screen (AID 1259366); further: nearly all actives have a fitted effect of over 50% in size
Outline: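 Compounds in DMSO were pin-transferred onto 3T3 Gli1-Luc cells that had settled 4hr; plates then stood 24hr at 37C and 5% CO2. One hour before the end, CellTiter-Fluor was added and fluorescence recorded.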

[8] = qHTS assay to identify small molecule antagonists of the estrogen receptor alpha (ER-alpha) signaling pathway using the BG1 cell line in the presence of 0.1 nM 17-beta-estradiol - cell viability counter screen (AID 1259241); further: nearly all actives have a fitted effect of over 40% in size
Outline: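 Following 5 days in phenol red-free medium with charcoal-stripped serum, VM7Luc4E2 cells received test compounds alongside 0.1 nM 17beta-estradiol (final) at 37C for 22 hr. Live cells were then quantified via protease-substrate fluorescence.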

[9] = qHTS assay to identify small molecule antagonists of the sonic hedgehog signaling (Shh) pathway - cell viability counter screen (AID 1259367); further: nearly all actives have a fitted effect of over 55% in size
Outline: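 Fluorescence read-out (CellTiter-Fluor, 1 hr at 37C) taken after 23 hr compound treatment of 3T3 Gli1-Luc cells stimulated with conditioned medium. Cells were seeded at 2,000 per well and pre-incubated 4 hr.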

[10] = biological target: Androgen receptor (Homo sapiens) (UniProt P10275); assay: qHTS assay to identify small molecule antagonists of the androgen receptor (AR) signaling pathway using the MDA cell line in the presence of 0.5 nM R1881 (AID 1259243); further: nearly all actives have a fitted effect of over 50% in size
Outline: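 Luminescent reporter readout (ONE-Glo, 30 min, room temperature) after 16 hr co-treatment of MDA-kb2 cells with test compounds and 0.5 nM R1881 final, at 37C without CO2. The MMTV-driven luciferase responds to both AR and GR.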
Potency means the concentration at half of the fitted maximal effect.

Chain of Estrogen receptor (Homo sapiens) (P03372 whole entry, looked up): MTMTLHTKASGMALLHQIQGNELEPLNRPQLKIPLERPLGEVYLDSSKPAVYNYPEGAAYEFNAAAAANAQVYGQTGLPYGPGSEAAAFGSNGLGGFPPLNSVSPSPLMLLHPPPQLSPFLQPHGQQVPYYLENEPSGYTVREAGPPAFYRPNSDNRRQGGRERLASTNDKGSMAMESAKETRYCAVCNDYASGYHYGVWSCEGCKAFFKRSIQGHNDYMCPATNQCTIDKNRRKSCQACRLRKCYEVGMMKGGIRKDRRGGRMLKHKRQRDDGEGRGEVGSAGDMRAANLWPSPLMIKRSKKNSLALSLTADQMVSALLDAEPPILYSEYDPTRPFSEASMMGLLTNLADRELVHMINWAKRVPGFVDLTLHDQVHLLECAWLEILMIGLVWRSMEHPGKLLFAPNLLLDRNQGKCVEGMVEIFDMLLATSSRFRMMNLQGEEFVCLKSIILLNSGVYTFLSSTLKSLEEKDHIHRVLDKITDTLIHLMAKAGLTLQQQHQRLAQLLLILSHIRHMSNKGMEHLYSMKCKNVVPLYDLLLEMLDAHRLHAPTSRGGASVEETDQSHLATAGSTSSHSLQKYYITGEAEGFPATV
Chain of Androgen receptor (Homo sapiens) (P10275 whole entry, looked up): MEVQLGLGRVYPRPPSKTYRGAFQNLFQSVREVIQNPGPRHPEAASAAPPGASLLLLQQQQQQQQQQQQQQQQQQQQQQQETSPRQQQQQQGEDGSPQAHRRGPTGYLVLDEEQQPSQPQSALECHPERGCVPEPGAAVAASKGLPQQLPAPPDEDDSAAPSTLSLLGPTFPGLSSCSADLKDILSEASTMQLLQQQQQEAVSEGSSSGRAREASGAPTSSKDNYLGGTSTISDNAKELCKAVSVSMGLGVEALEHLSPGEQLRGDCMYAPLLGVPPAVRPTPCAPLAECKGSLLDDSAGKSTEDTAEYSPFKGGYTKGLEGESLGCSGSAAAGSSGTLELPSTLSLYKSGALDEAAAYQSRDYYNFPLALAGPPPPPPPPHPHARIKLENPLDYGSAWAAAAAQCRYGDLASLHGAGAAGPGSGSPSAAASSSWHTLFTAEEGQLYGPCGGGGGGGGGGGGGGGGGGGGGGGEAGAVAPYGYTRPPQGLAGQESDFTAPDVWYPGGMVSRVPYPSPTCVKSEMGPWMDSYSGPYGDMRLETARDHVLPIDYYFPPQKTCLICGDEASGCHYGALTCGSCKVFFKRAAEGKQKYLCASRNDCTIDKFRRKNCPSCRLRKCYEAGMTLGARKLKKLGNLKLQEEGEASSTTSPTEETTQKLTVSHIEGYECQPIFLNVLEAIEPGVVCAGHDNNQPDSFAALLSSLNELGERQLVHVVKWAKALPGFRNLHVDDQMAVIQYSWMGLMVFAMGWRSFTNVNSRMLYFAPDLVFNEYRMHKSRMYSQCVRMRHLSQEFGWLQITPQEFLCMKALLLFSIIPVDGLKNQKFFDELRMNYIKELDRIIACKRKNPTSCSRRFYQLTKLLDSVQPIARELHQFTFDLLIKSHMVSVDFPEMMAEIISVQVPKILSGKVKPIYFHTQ

SMILES | Potency [1] | Potency [2] | Potency [3] | Potency [4] | Potency [5] | Potency [6] | Potency [7] | Potency [8] | Potency [9] | Potency [10]
C=Cc1ccc(S(=O)(=O)O)cc1 | 54.9 µM (active) | inactive | inactive | inactive | inactive | inactive | inactive |  |  | 
Cc1ccccc1N=C(N)Nc1ccccc1C | inactive | inactive | inactive |  | inactive | inactive | inactive |  |  | 
Brc1cc2ccccc2c2ccccc12 | inactive |  | inactive |  | inactive | inactive |  | inactive | inactive | 
CCOC(=O)c1ccc(I)cc1 | inactive | inactive | inactive |  | inactive | inactive | inactive |  | inactive | 
Oc1cc2c(cc1O)[C@H]1c3ccc(O)c(O)c3OC[C@@]1(O)C2 | inactive |  |  |  | 55.1 µM (active) | inactive |  | 27.6 µM (active) | 27.6 µM (active) | 
Nc1cccc2c1CN(C1CCC(=O)NC1=O)C2=O (stereo not drawn) | inactive | inactive | inactive | inactive | inactive | inactive |  |  | inactive | 
c1ccc(C[n+]2cccc3ccccc32)cc1 | inactive |  | 27.3 µM (active) |  | inactive | inactive | inactive | inactive |  | 
CCC(C)(C)OC | inactive | inactive | inactive |  | inactive | inactive | inactive |  | inactive | 
CCCCC(CC)CN (stereo not drawn) | inactive | inactive | inactive |  | inactive | inactive | inactive |  | inactive | inactive
Oc1cccc(O)c1O | inactive | inactive | inactive | inactive | inactive | inactive |  |  | 48.1 µM (active) | 
CO[C@]1(NC(=O)CSC(F)F)C(=O)N2C(C(=O)O)=C(CSc3nnnn3CCO)CO[C@H]21 | inactive | inactive | inactive | inactive | inactive | inactive | inactive |  | inactive | 
CCC(=O)C1CC(C(C)C)CC=C1C (stereo not drawn) | inactive | inactive | inactive |  | inactive | inactive | inactive |  | inactive | inactive
O=[N+]([O-])c1ccc(O/N=C/c2cc(Br)c(O)c(Br)c2)c([N+](=O)[O-])c1 | inactive |  | 30.5 µM (active) |  |  | inactive |  | 24.2 µM (active) |  | 
COc1ccccc1N1CCN(CCCCNC(=O)c2ccc(-c3ccc(C(C)=O)cc3)cc2)CC1 | inactive |  |  |  | inactive | inactive |  | inactive | inactive | 
C[C@@H](O[C@H]1OCCN(Cc2n[nH]c(=O)[nH]2)[C@H]1c1ccc(F)cc1)c1cc(C(F)(F)F)cc(C(F)(F)F)c1 | 16.9 µM (active) | inactive |  |  | inactive | inactive |  |  |  | 29.8 µM (active)
O=c1cc(-c2ccccc2)oc2cc(O)cc(O)c12 | inactive | inactive |  |  | 6.86 µM (active) | inactive | 48.6 µM (active) |  | 61.1 µM (active) | inactive
CC(=O)N/N=C/c1ccc([N+](=O)[O-])o1 | inactive | inactive | inactive | inactive | inactive | inactive |  |  | inactive | 
Cc1ccco1 | inactive | inactive | inactive |  | inactive | inactive | inactive |  | inactive | 
CCCCCCCCCCCCCCN(CCO)CCO | 54.9 µM (active) | 48.6 µM (active) |  |  | inactive | inactive |  |  | inactive | 
CC(=O)c1cc2ccccc2s1 | inactive | inactive | inactive |  | inactive | inactive |  |  | inactive | 
CC(CCC(=O)O)C(=O)O (stereo not drawn) | inactive | inactive |  |  | inactive | inactive | inactive |  | inactive | 
O=C1c2ccccc2C(=O)C1c1nc2ccccc2c(Br)c1O |  |  | inactive |  | 27.3 µM (active) | inactive | inactive | inactive | inactive | 
C[C@@H]1CN(CCCn2c3ccccc3c3ccccc32)C[C@H](C)N1 |  |  |  | 10 µM (active) | inactive | inactive |  | inactive | 33.5 µM (active) | 
Oc1cccc(Nc2ccccc2)c1 | inactive | inactive | inactive |  | inactive | inactive |  |  | inactive | 
CN1C[C@H](C(=O)N[C@]2(C)O[C@@]3(O)[C@@H]4CCCN4C(=O)[C@H](Cc4ccccc4)N3C2=O)C[C@@H]2c3cccc4[nH]cc(c34)C[C@H]21 | inactive | inactive |  |  | inactive | inactive |  |  | inactive | 
O=c1cc(-c2ccccc2)oc2ccc3ccccc3c12 |  | inactive | inactive |  | 0.137 µM (active) | 17.2 µM (active) |  | inactive | inactive | inactive
CN1CCCC(n2nc(Cc3ccc(Cl)cc3)c3ccccc3c2=O)CC1 (stereo not drawn) |  | inactive |  |  | inactive | inactive | 10.6 µM (active) |  | 10.6 µM (active) | 
